Laboratory results as given in PubChem BioAssay (EPA / NIEHS).
Activity calls are given as the source filed them. Rule for the calls: active = hit-call score of the fitted dose curve at least 0.9, where 1 is the maximum; inactive = score below 0.9.

experiment: APR_HepG2_MitoMembPot_72hr: Apredica 72-hour HepG2 Assay for Mitochondrial Membrane Potential (AID 2282917); details: imaging, actives raise or lower the signal
Description: APR_HepG2_72hr is a cell-based, multiplexed-readout assay that uses HepG2, a human liver cell line, with measurements taken at 72 hours after chemical dosing in a 384-well plate.APR_HepG2_MitoMembPot_72hr is one of 10 assay component(s) measured or calculated from the APR_HepG2_72hr assay. It is designed to make measurements of dye binding, a form of membrane potential reporter, as detected with fluorescence intensity signals by HCS Fluorescent Imaging technology.Data from the assay component APR_HepG2_MitoMembPot_72hr was analyzed into 1 assay endpoint. This assay endpoint, APR_HepG2_MitoMembPot_72hr, was analyzed with bidirectional fitting relative to DMSO as the negative control and baseline of activity. Using a type of membrane potential reporter, gain or loss-of-signal activity can be used to understand changes in the signaling. Furthermore, this assay endpoint can be referred to as a primary readout, because this assay has produced multiple assay endpoints where this one serves a signaling function. To generalize the intended target to other relatable targets, this assay endpoint is annotated to the cell morphology intended target family, where the subfamily is organelle conformation.
Cells were treated with dimethyl sulfoxide (DMSO) as a solvent control at a final concentration of 0.5% v/v or with compounds in DMSO with a resulting final DMSO concentration of 0.5% v/v. Compound treatment was done at concentrations of 0.39, 0.78, 1.56, 3.12, 6.24, 12.5, 25, 50, 100, and 200 uM in duplicate on each plate. Cells were treated with compounds for 1, 24, or 72 hr. Carbonyl […] m-chloro-phenylhydrazone (CCCP) and taxol were used as positive controls for mitochondrial function and cytoskeletal stability, respectively; DMSO served as the negative control for this experiment. Cells were fixed by the direct addition of 50 uL formaldehyde in Hank's Balanced Salt Solution (HBSS) to a final concentration of 3.7%. After incubation in the fixation medium for 30 min at room temperature (293-298 K), cells were rinsed twice with HBSS and treated with cell permeabilization buffer (16 uL of 0.5% Triton X-100) for 10 min at room temperature (293-298 K) before labeling. For mitochondrial membrane potential and mitochondrial measurements, pre-fixed cells were incubated with 50 uL of MitoTracker Red CMXRos (Invitrogen) at a concentration of 250 nM for 30 min before fixation. In the remaining cases, post-fixed cells were labeled by incubation with a multiplexed mixture of primary antibodies in HBSS for 60 min at room temperature (293-298 K) to detect immunoreactivity of c-Jun (1:500), phospho-histone H3 (1:100), phospho-histone H2A.x (1:200), p53 (1:400), alpha-tubulin (1:200) and Hoechst 33342 (2 ug/mL). Cells were labeled for multiplexed imaging on two separate plates: a) Hoechst 33342, MitoTracker Red, phospho-histone H3, and alpha-tubulin, and b) Hoechst 33342, phospho-histone H2A.x, and c-Jun. A final rinse with HBSS (50 uL) was performed before analysis. The primary and secondary antibodies for the proteins were phospho-histone H3 (rabbit anti-phospho-histone H3 and FITC-donkey anti-rabbit IgG), phospho-histone H2A.x (mouse anti-phospho-histone H2A.x and FITC-donkey anti-mouse IgG), c-Jun (rabbit anti-phospho-c-Jun and Cy3-donkey anti-rabbit IgG), p53 (sheep anti-p53 and Cy5-donkey anti-sheep IgG), alpha-tubulin (mouse anti-alpha-tubulin and Cy5-donkey anti-mouse IgG). These antibodies are available as the CellCiphr HepG2 assay kit (Millipore).Digital images of each well were captured using a Cellomics ArrayScan VTI (Thermo Scientific Cellomics) (0.8 NA objective, 0.63x optical coupler, and XF-93 filter set) at 20x magnification. The images were acquired using the autofocus feature of the ArrayScan instrument, which entails the following steps. First, the camera focuses on channel 1 (Hoechst 33342), where nuclei are identified. Second, a Z offset of 1 um is used for capturing mitochondria (MitoTracker Red). […]

| Compound | outcome | AC50 |
| --- | --- | --- |
| Cn1cnc([N+](=O)[O-])c1Sc1ncnc2nc[nH]c12 | inactive | – |
| CCOC(=O)c1ccc(C2CCC(NC[C@H](O)COc3ccc(O)c(NS(C)(=O)=O)c3)CC2)cc1 (stereo not given in full) | inactive | – |
| COc1ccc(/C=C/S(=O)(=O)NC(=O)c2ccc(C)cc2Cl)cc1 | – | 12.8 µM (active) |
| COc1cccc(-c2ccc(/C=C\CN3CCCCCC3)cc2Cl)c1 | inactive | – |
| O=C1OC(=O)C2C3C=CC(C3)C12 (stereo not given) | inactive | – |
| Cc1[nH]cnc1C[C@H]1CCc2c(C)c3ccccc3n2C1=O | inactive | – |
| COc1ccc(-n2nc(C(F)F)cc2-c2ccc(S(C)=O)cc2)cc1 (stereo not given) | inactive | – |
| Cc1ccc(O)cc1 | inactive | – |
| CC(O)CN(CCN(CC(C)O)CC(C)O)CC(C)O (stereo not given) | inactive | – |
| COC(=O)CC(=O)OC | inactive | – |
| C=CCCCCCCCCC(=O)O | inactive | – |
| On1ccccc1=S | inactive | – |
| Cn1c(=O)cc(Oc2ccc(F)cc2F)c2cnc(NCC(C)(C)O)nc21 | inactive | – |
| O=C(CCCCCCCCc1cccnc1)N1CCC(C=C(c2ccccc2)c2ccccc2)CC1 | inactive | – |
| Fc1ccccc1[C@@H](F)COC1CCC(Nc2ncnc3[nH]ncc23)CC1 (stereo not given in full) | inactive | – |
| CCCCCCc1ccc(O)cc1O | inactive | – |
| CCC(C)(C)C(=O)O[C@H]1C[C@@H](C)C=C2C=C[C@H](C)[C@H](CC[C@@H]3C[C@@H](O)CC(=O)O3)[C@H]21 | inactive | – |
| CC[C@H](C)C(=O)O[C@H]1C[C@@H](C)C=C2C=C[C@H](C)[C@H](CC[C@@H]3C[C@@H](O)CC(=O)O3)[C@H]21 | inactive | – |
| COCCOc1cc2cc(C(=O)NC3CCN(C(C)C)CC3)n(CC(=O)Nc3ccc(Cl)cn3)c2cn1 | inactive | – |
| CC/C(=C\C(=N/O)C(N)=O)C(C)[N+](=O)[O-] (stereo not given) | inactive | – |

| Compound | outcome | AC50 |
| --- | --- | --- |
| CN(C)c1ccc(Cc2ccc(N(C)C)cc2)cc1 | inactive | – |
| O=P(OC(CCl)CCl)(OC(CCl)CCl)OC(CCl)CCl | – | 50 µM (active) |
| CCCCCCCCCCCCCCCO | inactive | – |
| Cc1c(-c2cccnc2)c2ccccc2n1CCCCC(=O)O | inactive | – |
| CC(C)(O)c1coc(S(=O)(=O)NC(=O)Nc2c3c(cc4c2CCC4)CCC3)c1 | inactive | – |
| COc1ccc2sc(C(=O)Nc3nnn[nH]3)c(OC(C)C)c2c1 | inactive | – |
| CC(=O)c1ccc2c(c1)[C@H](NC(=O)c1ccc(F)cc1)[C@@H](O)C(C)(C)O2 | inactive | – |
| O=C(O)CC(O)C(=O)O (stereo not given) | inactive | – |
| CNCc1ccc(NC(=O)c2c[nH]c3c2C(=O)CCC3)cc1 | inactive | – |
| CC[C@H]1OC(=O)[C@H](C)[C@@H](O[C@H]2C[C@@](C)(OC)[C@@H](O)[C@H](C)O2)[C@H](C)[C@@H](O[C@@H]2O[C@H](C)C[C@H](N(C)C)[C@H]2O)[C@](C)(O)C[C@@H](C)C(=O)[C@H](C)[C@@H](O)[C@]1(C)O | inactive | – |
| CCCN(C1CCN(C(=O)C2CCNCC2)CC1)[C@@H]1CCc2ccc(OC)cc2C1 | inactive | – |
| Clc1nc(Cl)c(Cl)c(Cl)c1Cl | inactive | – |
| CCOC(=O)CC(CC(=O)OCC)(OC(C)=O)C(=O)OCC | inactive | – |
| CC(C)c1cccc(C(C)C)c1N1C(=O)c2ccc(O)cc2C1=O | inactive | – |
| CC(C)=CCC/C(C)=C/CO | inactive | – |
| CCOC(=O)COc1ccc2c(c1)CC(NCC(O)c1cccc(Cl)c1)CC2 (stereo not given) | inactive | – |
| O=C(O)c1cccc(N(Cc2cccnc2)c2ccc(OC(F)F)c(OC(F)F)c2)c1 | inactive | – |
| O=c1n(CC2CO2)c(=O)n(CC2CO2)c(=O)n1CC1CO1 (stereo not given) | inactive | – |
| O=C(OC[C@H]1O[C@@H](OC(=O)c2cc(O)c(O)c(OC(=O)c3cc(O)c(O)c(O)c3)c2)[C@H](OC(=O)c2cc(O)c(O)c(OC(=O)c3cc(O)c(O)c(O)c3)c2)[C@@H](OC(=O)c2cc(O)c(O)c(OC(=O)c3cc(O)c(O)c(O)c3)c2)[C@@H]1OC(=O)c1cc(O)c(O)c(OC(=O)c2cc(O)c(O)c(O)c2)c1)c1cc(O)c(O)c(OC(=O)c2cc(O)c(O)c(O)c2)c1 | – | 15.1 µM (active) |
| CNS(=O)(=O)c1cc(C(=O)N2CCC(CCN3C4CCC3CC(n3c(C)nc5ccccc53)C4)(c3cccc(F)c3)CC2)c(Cl)cc1F (stereo not given) | inactive | – |
